Each molecule was assayed on Plasmodium falciparum (assay: GSK_TCMDC: Inhibition of Plasmodium falciparum 3D7 in whole red blood cells, using parasite LDH activity as an index of growth. Test compounds present at 2uM).
Assay type: functional

Row | Compound | Inhibition [%]
1 | Cc1ccccc1N1CCN(c2ccc(C(=O)NC(C)C)cn2)CC1.O=C(O)C(F)(F)F | 89
2 | COc1ccc(-c2ccc(NC(=O)c3ccc(Cl)cc3)cc2)cc1CN(C)CCN(C)C.O=C(O)C(F)(F)F | 97
3 | CN1CCN(c2cccc(-c3nnc(-c4ccc(OCC(=O)NCc5cccc(C(F)(F)F)c5)c([N+](=O)[O-])c4)o3)c2)CC1 | 90
4 | O=C(c1cncc(-c2ccccc2)c1)N(Cc1cncn1Cc1ccccc1F)CC1CC1 | 100
5 | Cc1cc(NC(=O)NCCN2CCC(NS(=O)(=O)c3cccc(Br)c3)C2)c2ccccc2n1.O=C(O)C(F)(F)F (stereo not given) | 99
6 | COc1cc(CNCCCCCCNCc2cc(OC)c3ccccc3c2OC)c(OC)c2ccccc12.CS(=O)(=O)O | 100
7 | CCc1cn(C)c2c(N3CCCC3=O)cc(C(=O)N[C@@H](Cc3ccccc3)[C@H](O)CNC3CCCCC3)cc12 | 97
8 | Cc1cccc2nc(-c3cccc(-c4cccc(NC(=O)Cc5c[nH]cn5)c4)c3)[nH]c12 | 100
9 | Nc1nc(N)c2c(ccn2Cc2cc3c(cc2Cl)OCO3)n1 | 98
10 | Br.NCC(=O)NC12CC3CC(CC(C3)C1)C2 | 87
11 | O=C(Nc1ccc(-c2nc3ccccc3[nH]2)cc1)c1ccc(Cl)s1 | 99
12 | COc1cc(Nc2nccc(N3CCC(NC(=O)Nc4cccc(C(C)=O)c4)C3)n2)cc(OC)c1OC (stereo not given) | 91
13 | CC(=O)N1CCN(c2ccc(NC(=O)c3oc(-c4ccccc4)nc3C(F)(F)F)cn2)CC1 | 92
14 | O=C(Nc1ccc(Cl)cc1)c1cc(Cl)ccc1NC(=O)C1CCc2ccccc2O1 (stereo not given) | 98
15 | CCCCNCc1ccc(-c2nc(CN(Cc3ccc(Cl)c(Cl)c3)C(=O)CN(C)C)cs2)cc1.O=C(O)C(F)(F)F | 100
16 | Cc1ccoc1C(=O)Nc1cccc(-c2cccc(-c3nc4cccc(C)c4[nH]3)c2)c1 | 100
17 | OC(c1ccc2ccccc2c1)C1CN(CCc2ccccc2)CCC1(O)c1ccccc1 (stereo not given) | 99
18 | Cc1c(CCNC(=O)CCCN2CC(C)CC(C)C2)c2ccccc2n1C.Cl (stereo not given) | 87

Row | Compound | Inhibition [%]
19 | O=C(/C=C/c1ccc(Cl)c(Cl)c1)NCCCCCCN1CCN(C(=O)Nc2ccc(F)c(Cl)c2)CC1 | 86
20 | Cc1nnsc1C(=O)Nc1ccc(-c2ccc(-c3nc4cccc(C)c4[nH]3)s2)cc1 | 100
21 | CCOC(=O)N[C@@H]1CN[C@@H](C#Cc2cc3c(Nc4ccc(OCc5cccc(F)c5)c(Cl)c4)ncnc3s2)C1 | 86
22 | FC(F)(F)c1ccc2[nH]c(-c3cccc(-c4cccc(CNCCc5ccncc5)c4)c3)nc2c1.O=C(O)C(F)(F)F | 99
23 | CCC(C)NC(=O)Nc1ccc(-c2cccc(-c3nc4cccc(C)c4[nH]3)c2)cc1 (stereo not given) | 100
24 | COc1ccc(CNCc2ccc(F)cc2)cc1-c1cccc(S(=O)(=O)NCCN2CCCC2)c1.O=C(O)C(F)(F)F | 100
25 | Fc1ccc(C=NNc2nc3ccccc3[nH]2)cc1 | 98
26 | CCCOc1ccc(N2C(N)=NC(N)=NC2(C)C)cc1.Cl | 97
27 | CCCc1ccc(NC(=O)c2cccc(CN3CCCN(Cc4cccc(C#N)c4)CC3)c2)cc1.O=C(O)C(F)(F)F | 85
28 | CN1CCN(Cc2cccc(-c3ccc4c(Nc5ccc(Oc6cccnc6)cc5)ccnc4c3)c2)CC1 | 100
29 | COc1cc(C(=O)NC2CCN(Cc3ccccc3)CC2)ccc1-c1cc2cc(Cl)c(Cl)cc2[nH]1.O=C(O)C(F)(F)F | 100
30 | Nc1ncc(-c2ccc3ncccc3c2)c(N)n1.O=C(O)C(F)(F)F | 97
31 | FC(F)(F)c1ccc2[nH]c(-c3ccc(-c4cccc(CNCCc5cccnc5)c4)s3)nc2c1.O=C(O)C(F)(F)F | 100
32 | O=C(Nc1ccc(C(=O)OCC(c2ccccc2)c2ccccc2)cc1)N[C@@H](Cc1ccc(O)cc1)C(=O)NC1CCN(Cc2ccc(O)cc2)C1.O=C(O)C(F)(F)F (stereo not given in full) | 96
33 | N#Cc1ccc(-c2ccc(C(=O)NCCCCN3CCC(c4cn(CCCO)c5ccccc45)CC3)cc2)cc1 | 98
34 | CCCCCCCCCN1CC[C@@H](CCCc2ccnc3ccc(O)cc23)[C@@H](CC)C1.O=C(O)C(=O)O | 83
35 | Fc1ccc2[nH]cc(CCNCc3ccc(-c4cccc(-c5nc6ccccc6[nH]5)c4)cc3)c2c1.O=C(O)C(F)(F)F | 100
